What is called AC50 is the concentration giving half of the maximal activity seen.

Structures are written as SMILES. Inconclusive results are not listed. Calls of active or inactive are those of the source. Rule for the calls: active = hit-call score of the fitted dose curve at least 0.9, where 1 is the maximum; inconclusive = response in the unintended direction; inactive = score below 0.9.

Sequence of Ratio of Nucleoli Translocation and Cytoplasm, AR (gene 367) (P10275 whole entry, looked up, the tested form may be a part): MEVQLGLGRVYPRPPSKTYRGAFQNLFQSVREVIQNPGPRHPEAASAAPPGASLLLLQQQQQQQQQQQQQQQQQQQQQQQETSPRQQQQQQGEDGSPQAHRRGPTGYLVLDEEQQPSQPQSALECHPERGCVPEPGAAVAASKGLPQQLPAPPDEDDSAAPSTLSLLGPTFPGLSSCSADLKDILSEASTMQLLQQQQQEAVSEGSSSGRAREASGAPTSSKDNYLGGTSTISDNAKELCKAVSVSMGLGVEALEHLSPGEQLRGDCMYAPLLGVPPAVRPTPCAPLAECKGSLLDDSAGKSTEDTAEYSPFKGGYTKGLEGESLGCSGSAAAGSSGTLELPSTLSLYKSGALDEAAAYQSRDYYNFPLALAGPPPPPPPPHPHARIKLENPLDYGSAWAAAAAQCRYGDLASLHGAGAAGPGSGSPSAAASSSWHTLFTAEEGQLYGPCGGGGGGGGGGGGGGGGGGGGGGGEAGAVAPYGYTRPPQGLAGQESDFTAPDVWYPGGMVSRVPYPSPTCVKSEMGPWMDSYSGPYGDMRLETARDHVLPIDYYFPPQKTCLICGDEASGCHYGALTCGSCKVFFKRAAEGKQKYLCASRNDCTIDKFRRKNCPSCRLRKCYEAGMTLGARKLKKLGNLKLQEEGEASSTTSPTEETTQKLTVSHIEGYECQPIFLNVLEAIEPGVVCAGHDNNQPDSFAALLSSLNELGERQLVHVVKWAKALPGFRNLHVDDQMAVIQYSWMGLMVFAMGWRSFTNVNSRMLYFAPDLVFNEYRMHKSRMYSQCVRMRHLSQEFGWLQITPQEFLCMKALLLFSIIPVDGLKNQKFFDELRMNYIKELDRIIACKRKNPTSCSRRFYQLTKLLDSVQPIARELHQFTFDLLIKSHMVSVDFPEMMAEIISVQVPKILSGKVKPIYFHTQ

The experiment has as its target Ratio of Nucleoli Translocation and Cytoplasm, AR (gene 367) (UniProt P10275). As to the kind of experiment: UPITT_HCI_U2OS_AR_TIF2_Nucleoli_Cytoplasm_Ratio_Antagonist: University of Pittsburgh U2OS Androgen Receptor-Transcriptional Intermediary Factor 2 (AR-TIF2) Antagonism High Content Imaging Assay for Ratio of Nucleoli Translocation and Cytoplasm (AID 2283999).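 Note: antagonists lower the DHT-driven ratio of nucleolar to cytoplasmic red signal.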 The source says: UPITT_AR_TIF2_PPIB is a cell-based, high-content imaging assay that uses U2OS, a human osteosarcoma cell line, expressing a human androgen receptor fused to red fluorescent protein and the coactivator TIF2 fused to green fluorescent protein. UPITT_HCI_U2OS_AR_TIF2_Nucleoli_Cytoplasm_Ratio_Antagonist is one of four assay components measured from the UPITT_AR_TIF2_PPIB assay. It is designed to make measurements of the ratio of red fluorescence localized in the nucleolar region of the cell nucleus to red fluorescence localized in the cytoplasm as detected with high-content fluorescent imaging.Data from the assay component UPITT_HCI_U2OS_AR_TIF2_Nucleoli_Cytoplasm_Ratio_Antagonist was analyzed into 1 assay endpoint. This assay endpoint, UPITT_HCI_U2OS_AR_TIF2_Nucleoli_Cytoplasm_Ratio_Antagonist, was analyzed in the positive analysis fitting direction relative to DHT as the baseline of activity. Using a type of binding reporter, measures of receptor for loss-of-signal activity can be used to understand the binding at the pathway-level as it relates to the gene AR.
Daughter plates containing 2 uL of 10 mM compounds in DMSO were prepared and replicated from the 384-well Library of Pharmacologically Active Compounds (LOPAC) master plates using the Bravo outfitted with a 384-well transfer head. Aluminum adhesive plate seals were applied with an Abgene Seal-IT 100 (Rochester, NY) plate sealer, and the plates were stored at -20 C in a Matrical MatriMinistore (Spokane, WA) automated compound storage and retrieval system. For screening, LOPAC daughter plates were withdrawn from -20C storage, thawed to ambient temperature, centrifuged 1-2 min at 50 g, and the plate seals were removed before the transfer of 98 uL of serum-free tissue culture medium (SFM) into wells using the BioTek Microflo liquid handler (BioTek, Winooski, VT) to generate a 200 uM intermediate stock concentration of library compounds (2.0% DMSO). The diluted compounds were mixed by repeated aspiration and dispensation using a 384-well P30 dispensing head on the Evolution P3 (EP3) liquid handling platform (PerkinElmer, Waltham, MA) and then 5 uL of diluted compounds was transferred to the wells of assay plates. In the LOPAC screen, compounds were individually tested at a final concentration of 20 uM (0.2% DMSO). After the diluted compounds had been transferred from the daughter plates to the primary HCS assay plates, aluminum adhesive plate seals were applied and the diluted daughter plates were stored frozen at -20C. To confirm active compounds identified in the primary screen, we withdrew the LOPAC daughter plates containing the 200 uM intermediate concentration of library compounds (2.0% DMSO) from -20C storage, thawed them to ambient temperature, centrifuged them for 1-2 min at 50 g, and removed the plate seals. A work list was generated to direct the Multiprobe Janus liquid handling platform (PerkinElmer) to cherry pick 75 uL from the wells of the diluted daughter plates that were flagged active in the primary screen and to reformat these into a 384-well plate hit confirmation daughter plate. Five microliters of primary HCS active compounds was then transferred into triplicate wells of assay plates using a 384-well P30 dispensing head on the Evolution P3 (EP3) liquid handling platform (PerkinElmer). […] Daughter plates containing 2 uL of the serially diluted compounds in DMSO were prepared and replicated from the 384-well serial dilution master plates using the Bravo outfitted with a 384-well transfer head. Aluminum adhesive plate seals were applied and plates were stored at -20C. For testing in the bioassays, daughter plates were withdrawn from -20C storage, thawed to ambient temperature, centrifuged for 1-2 min at 50 g, and the plate seals were removed before the transfer of 38 uL of SFM into wells using the BioTek Microflo liquid handler (BioTek) to generate an intermediate stock concentration of library compounds ranging from 1.95 to 500 uM (5.0% DMSO). […]
For the compound `O=C(NCc1ncc(C(F)(F)F)cc1Cl)c1c(Cl)cccc1Cl`, the outcome was inactive.

In the case of `Cc1cc(C(=C2C=CC(=Nc3ccc(S(=O)(=O)O)cc3)C=C2)c2ccc(Nc3ccc(S(=O)(=O)O)cc3)cc2)cc(S(=O)(=O)O)c1N`, the outcome was inactive. For the compound `CC(O)COc1ccccc1` (stereo unspecified), the result was inactive. Still for that read-out and setting: next, `O=C(c1ccccc1)c1ccccc1`: “inactive”; `CCCCCCc1ccc(N)cc1`: “inactive”. In the case of `CCCCCc1ccc(O)cc1`, the AC50 was 86.1 µM (active). For the compound `CCCCCCC(C)(C)C(=O)O`, the outcome was inactive. On the same count and under the same terms, next, `COc1cc([N+](=O)[O-])ccc1N`: “inactive”; `CC1COCc2cc3c(cc21)C(C)(C)C(C)C3(C)C` (stereo unspecified): “inactive”.

As to `NC(=NCCCCCCN=C(N)/N=C(\N)Nc1ccc(Cl)cc1)/N=C(\N)Nc1ccc(Cl)cc1`, the AC50 was 11.6 µM (active). `CCCCc1ccc2ccccc2c1S(=O)(=O)O`: the result was inactive.
